Experimental data: PubChem BioAssay
Active and inactive are the calls of the source.

Tests used:
[1] = E. coli DRC41 culture turbidity changes, primary screen, E. coli filamentation inducer project, strain DRC41, OD650, 48 h (AID 1152);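 note: E. coli MC1000 strain DRC41 lacking acrAB efflux pump and sulA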; conditions: E. coli DRC41 (acrAB sulA), higher = more signal, called active from +8 up or from −8 down
[2] = small-molecule binders of probe aLefty1, primary screen, biochemical, small-molecule microarray, 635/667 nm fluorescence (AID 1153); conditions: higher = more signal;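 note: score merges spot fluorescence with signal-to-noise ratio from the scanned slide images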
[3] = PSAC antagonists in infected red cells, primary screen, cell-based, P. falciparum Indochina, OD700, 1 h (AID 1154); conditions: P. falciparum Indochina infected RBC osmotic lysis, higher = more signal, called active from +8 up or from −8 down
[4] = PSAC antagonists in infected red cells, primary screen, cell-based, P. falciparum Indochina, OD700, 2 h (AID 1155);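 note: lysis reports solute entry through the parasite surface anion channel PSAC; channel blockers reduce lysis of infected cells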; conditions: P. falciparum Indochina infected erythrocytes, osmotic lysis OD700; higher = more signal, called active from +8 up or from −8 down
[5] = osmotic lysis modulators in infected erythrocytes, primary screen, PSAC antagonist project, cell-based, P. falciparum Indochina, OD700, 3 h (AID 1156); conditions: higher = more signal, called active from +8 up or from −8 down
[6] = PSAC antagonists in infected red cells, primary screen, cell-based, P. falciparum Indochina, OD700, 18 h (AID 1157); conditions: P. falciparum Indochina infected erythrocytes, osmotic lysis OD700, 18 h; higher = more signal, called active from +8 up or from −8 down
[7] = modulators of S6 phosphorylation in cells, primary screen, cell-based, A549, cytoblot, luminescence, serum-stimulated (AID 1158); conditions: A549 phospho-S6 cytoblot, 5 h, higher = more signal;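 note: serum-stimulated A549 lung adenocarcinoma cells; signal is phosphorylated S6 detected by cytoblot immunostaining with HRP secondary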
[8] = target: NADPH oxidase 2 (Homo sapiens) (UniProt P04839); assay: NOX2-dependent H2O2 signal modulators, primary screen, NOX inhibitor project, cell-based, HEK293-NOX2, PMA-stimulated, Amplex Red fluorescence (AID 1159); conditions: 45 min, higher = more signal, called active from +8 up or from −8 down; note: test concentration not given here
NADPH oxidase 2 (Homo sapiens), sequence (P04839 whole entry, looked up): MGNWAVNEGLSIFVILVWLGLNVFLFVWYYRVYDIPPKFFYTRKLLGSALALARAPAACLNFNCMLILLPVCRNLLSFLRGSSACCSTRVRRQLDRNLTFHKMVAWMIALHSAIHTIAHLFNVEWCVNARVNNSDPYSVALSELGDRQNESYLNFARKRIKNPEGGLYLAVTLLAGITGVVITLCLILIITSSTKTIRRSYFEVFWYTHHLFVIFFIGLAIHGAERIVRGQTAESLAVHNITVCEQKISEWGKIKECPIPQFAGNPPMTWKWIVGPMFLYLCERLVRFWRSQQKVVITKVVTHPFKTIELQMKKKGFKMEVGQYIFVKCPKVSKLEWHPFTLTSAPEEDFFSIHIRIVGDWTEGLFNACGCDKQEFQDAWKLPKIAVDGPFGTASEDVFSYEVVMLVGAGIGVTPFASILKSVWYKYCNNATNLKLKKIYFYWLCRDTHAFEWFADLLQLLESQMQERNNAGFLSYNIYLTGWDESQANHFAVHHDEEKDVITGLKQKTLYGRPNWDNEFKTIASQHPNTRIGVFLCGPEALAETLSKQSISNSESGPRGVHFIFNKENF

[9] = target: NADPH oxidase 4 (Homo sapiens) (UniProt Q9NPH5); assay: NOX4-dependent H2O2 signal modulators, primary screen, NOX inhibitor project, cell-based, HEK293-NOX4, tetracycline-induced, Amplex Red fluorescence (AID 1160); conditions: 45 min, higher = more signal, called active from +8 up or from −8 down
NADPH oxidase 4 (Homo sapiens), sequence (Q9NPH5 whole entry, looked up): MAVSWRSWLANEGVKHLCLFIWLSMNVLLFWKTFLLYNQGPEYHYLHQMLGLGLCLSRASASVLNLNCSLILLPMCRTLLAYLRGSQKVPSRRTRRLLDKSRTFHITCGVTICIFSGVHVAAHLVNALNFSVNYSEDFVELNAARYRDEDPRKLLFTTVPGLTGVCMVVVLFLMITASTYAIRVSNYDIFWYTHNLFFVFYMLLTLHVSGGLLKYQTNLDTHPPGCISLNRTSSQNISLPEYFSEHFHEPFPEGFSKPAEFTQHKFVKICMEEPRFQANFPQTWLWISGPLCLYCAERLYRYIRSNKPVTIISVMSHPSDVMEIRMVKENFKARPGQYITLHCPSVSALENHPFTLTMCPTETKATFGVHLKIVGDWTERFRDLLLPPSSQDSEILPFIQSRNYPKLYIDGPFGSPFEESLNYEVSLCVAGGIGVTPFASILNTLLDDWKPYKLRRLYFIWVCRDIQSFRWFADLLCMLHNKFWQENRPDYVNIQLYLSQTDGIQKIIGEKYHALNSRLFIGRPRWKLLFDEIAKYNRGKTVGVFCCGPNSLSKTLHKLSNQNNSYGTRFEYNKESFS

[10] = target: NADPH oxidase 5 (Homo sapiens) (UniProt Q96PH1); assay: NOX5-dependent H2O2 signal modulators, primary screen, NOX inhibitor project, cell-based, HEK293-NOX5, Amplex Red fluorescence (AID 1161); conditions: HEK293-NOX5, ionomycin, 45 min, higher = more signal
NADPH oxidase 5 (Homo sapiens), sequence (Q96PH1 whole entry, looked up): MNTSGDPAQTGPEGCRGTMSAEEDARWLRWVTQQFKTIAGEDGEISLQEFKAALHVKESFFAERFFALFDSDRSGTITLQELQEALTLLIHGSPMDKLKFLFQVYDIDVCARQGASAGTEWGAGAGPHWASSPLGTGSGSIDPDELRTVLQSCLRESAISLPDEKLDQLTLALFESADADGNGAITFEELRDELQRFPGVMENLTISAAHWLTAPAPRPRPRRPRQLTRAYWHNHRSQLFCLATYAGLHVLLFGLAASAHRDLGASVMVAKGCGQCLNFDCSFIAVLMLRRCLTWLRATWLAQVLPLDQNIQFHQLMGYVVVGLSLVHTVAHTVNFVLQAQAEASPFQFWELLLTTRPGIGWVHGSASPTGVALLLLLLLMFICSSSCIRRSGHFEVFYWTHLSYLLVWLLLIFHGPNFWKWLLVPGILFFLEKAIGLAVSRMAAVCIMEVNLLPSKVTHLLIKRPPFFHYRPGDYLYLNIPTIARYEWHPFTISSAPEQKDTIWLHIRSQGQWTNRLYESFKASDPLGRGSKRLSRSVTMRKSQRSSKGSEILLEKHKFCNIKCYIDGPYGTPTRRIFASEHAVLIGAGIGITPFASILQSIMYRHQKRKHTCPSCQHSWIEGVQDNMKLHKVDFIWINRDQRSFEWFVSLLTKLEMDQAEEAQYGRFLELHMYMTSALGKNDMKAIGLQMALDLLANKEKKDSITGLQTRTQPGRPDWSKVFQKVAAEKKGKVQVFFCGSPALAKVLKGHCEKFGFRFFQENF

[11] = A549 cell viability effects, profiling panel, calcein-AM fluorescence, 48 h, basal (AID 1162); conditions: higher = more signal; note: test concentration not given here
[12] = adipocyte viability effects, profiling panel, cell-based, 3T3-L1 adipocytes, calcein-AM fluorescence, 48 h, basal (AID 1163); conditions: 3T3-L1 adipocytes viability, higher = more signal; note: test concentration not given here
[13] = HepG2 cell viability effects, profiling panel, calcein-AM fluorescence, 48 h, basal (AID 1164); conditions: higher = more signal; note: test concentration not given here
[14] = MM1S cell viability effects, profiling panel, calcein-AM fluorescence, 48 h, basal (AID 1165); conditions: higher = more signal;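 note: viability of MM1S multiple myeloma cells under basal unstimulated conditions; test concentration not given here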
[15] = basal RPMI8226 viability, no added stimulus, profiling panel, cell-based, calcein-AM fluorescence, 48 h, PK04 Diversity Set (AID 1166); conditions: RPMI8226 myeloma viability, higher = more signal;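 note: cells grown under basal conditions without added stimulus; test concentration not given here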
[16] = basal HepG2 mitochondrial membrane potential changes, profiling panel, cell-based, JC-1 fluorescence, 24 h, 100 nL compound (AID 1167); conditions: higher = more signal; note: test concentration not given here
[17] = basal 3T3-L1 adipocyte mitochondrial potential changes, profiling panel, cell-based, JC-1 fluorescence, 3T3-L1 adipocytes, 24 h, 100 nL compound (AID 1168); conditions: JC-1 mitochondrial fluorescence, higher = more signal, called active from +8 up or from −8 down; note: test concentration not given here
[18] = basal RPMI8226 mitochondrial membrane potential changes, profiling panel, cell-based, JC-1 fluorescence, 24 h, 100 nL compound (AID 1169); conditions: RPMI8226 myeloma, JC-1 mitochondrial potential fluorescence, higher = more signal; note: test concentration not given here
[19] = basal MM1S mitochondrial membrane potential changes, profiling panel, cell-based, JC-1 fluorescence, 24 h, 100 nL compound (AID 1170); conditions: higher = more signal; note: test concentration not given here
[20] = A549 lung cancer cell viability effects, profiling panel, resazurin fluorescence, 24 h, PK04 Diversity Set (AID 1171); conditions: higher = more signal, called active from +8 up or from −8 down; note: test concentration not given here

SMILES	z-score [1]	composite z-score [2]	z-score [3]	z-score [4]	z-score [5]	z-score [6]	z-score [7]	z-score [8]	z-score [9]	z-score [10]	z-score [11]	z-score [12]	z-score [13]	z-score [14]	z-score [15]	z-score [16]	z-score [17]	z-score [18]	z-score [19]	z-score [20]
CCOC(=O)C[C@H]1[C@H](OC(=O)Cc2ccc3c(c2)OCO3)[C@@H](NC(=O)c2ccc(-c3ccccc3)cc2)c2cc(OCCCO)ccc2N1C(=O)c1ccc2ccccc2n1	1.55 (inactive)	-0.0536	8.44 (active)	0.67 (inactive)	-0.352 (inactive)	-0.258 (inactive)	2.85	-2.09 (inactive)	-1.28 (inactive)	-1.21	1.8	2.75	1.65	0.218	-0.472	2.72	0.61 (inactive)	-0.233	-0.903	0.562 (inactive)
COc1ccc([C@H]2OC[C@@H]3CC4(CC=CC4)C(=O)N32)cc1	-0.56 (inactive)	0.0406	0.486 (inactive)	0.477 (inactive)	-0.51 (inactive)	0.136 (inactive)	-0.516	0.777 (inactive)	0.674 (inactive)	0.291	0.262	-0.238	-0.0409	-0.58	0.055	-0.301	0.197 (inactive)	-0.54	0.17	-0.312 (inactive)
NCCCCCNC(=O)[C@@H]1C[C@@H]2C(=O)N[C@@H](Cc3ccccc3)C(=O)N2[C@@H]1c1cccc(OCCO)c1	-0.389 (inactive)	-0.101	3.51 (inactive)	0.418 (inactive)	1.18 (inactive)	0.351 (inactive)	-0.0201	2.11 (inactive)	-0.729 (inactive)	0.832	-0.349	0.512	-0.442	0.143	-0.371	-1.04	-0.684 (inactive)	-0.0752	0.894	-0.403 (inactive)
O=C(O)[C@@]1(CCS(=O)(=O)c2ccccc2)COC(c2ccc(OCCCO)cc2)=N1	-0.513 (inactive)	-0.0601	1.58 (inactive)	-0.783 (inactive)	-0.821 (inactive)	-0.392 (inactive)	-0.312	-0.0194 (inactive)	0.85 (inactive)	0.779	0.518	-0.664	-0.0551	-1.69	-0.658	-1.13	0.148 (inactive)	0.943	-0.436	0.221 (inactive)
COc1ccc([Si](C)(C)[C@H]2[C@H](CCn3cc([C@H](O)c4ccccc4)nn3)O[C@@]3(C(=O)N(Cc4cccc(N5CCOC5=O)c4)c4ccccc43)[C@@H]2C)cc1	-0.454 (inactive)	-0.249	26.1 (active)	9.3 (active)	-0.295 (inactive)	1.4 (inactive)	0.17	0.0189 (inactive)	2.51 (inactive)	2.28	0.377	0.283	0.243	-1.32	-0.332	-0.242	-0.537 (inactive)	-0.463	-0.637	-1.06 (inactive)
CN(C)CCCCCCNC(=O)[C@@H]1C[C@@H]2C(=O)N[C@@H](CCCCN)C(=O)N2[C@@H]1c1cccc(OCCO)c1	-0.374 (inactive)	2.74	1.59 (inactive)	-0.644 (inactive)	0.0026 (inactive)	-2.47 (inactive)	1.51	0.853 (inactive)	0.7 (inactive)	1.95	0.73	0.565	1.25	-0.137	0.207	1.87	0.247 (inactive)	-0.209	0.135	0.159 (inactive)
C=CCOC(=O)[C@@H]1[C@H]2C(=O)O[C@H](c3ccccc3)[C@H](c3ccccc3)N2[C@H](c2ccc(OCCOC(=O)[C@@H]3C[C@@H]4C(=O)N[C@@H](Cc5ccccc5)C(=O)N4[C@@H]3c3ccc(O)cc3)cc2)[C@@]12C(=O)Nc1ccc(I)cc12	0.299 (inactive)	0.546	2.33 (inactive)	1.87 (inactive)	5.01 (inactive)	1.14 (inactive)	0.572	0.715 (inactive)	0.304 (inactive)	0.591	-1.09	1.39	0.1	0.67	-0.645	-1.56	0.865 (inactive)	-0.451	-1.38	0.128 (inactive)
O=C(NCc1ccccc1)[C@@H]1c2ccccc2C(=O)N(CC23CC4CC(CC(C4)C2)C3)[C@H]1c1ccc(CO)cc1	-1.09 (inactive)	-0.538	3.76 (inactive)	0.295 (inactive)	1.76 (inactive)	0.134 (inactive)	-0.366	-2.38 (inactive)	0.191 (inactive)	-1.55	0.449	-0.475	0.57	-0.708	-0.896	0.362	-0.924 (inactive)	-0.136	-0.711	-0.471 (inactive)
COC(=O)[C@@]1(Cc2ccccc2)[C@H]2c3cc(C(=O)N(C)C)n(CCSCCO)c3C[C@H]2CN1C(=O)c1ccccc1	-1.8 (inactive)	0.138	1.02 (inactive)	0.187 (inactive)	0.189 (inactive)	0.496 (inactive)	-0.199	0.594 (inactive)	0.597 (inactive)	-0.72	0.571	-0.0167	-0.0301	-0.614	-0.933	-1.37	-0.728 (inactive)	0.354	-0.229	0.0392 (inactive)
O=C1O[C@@H](c2ccccc2)[C@@H](c2ccccc2)N2[C@@H](c3ccccc3OCCO)[C@]3(C(=O)Nc4ccc(C#CC5=CCCCC5)cc43)[C@@H](C(=O)Nc3nc4ccccc4s3)[C@H]12	0.36 (inactive)	0.293	1.83 (inactive)	1.9 (inactive)	1.37 (inactive)	1.83 (inactive)	0.653	1.78 (inactive)	0.387 (inactive)	1.59	-1.36	0.608	-0.786	-2.8	-2.88	-2.9	-0.353 (inactive)	-1.05	-1.42	-0.301 (inactive)
CCc1oc(CC[C@@H](CO)NC(=O)NCCn2cc(C3(O)CCCCC3)nn2)c(C(=O)OC)c1C(=O)OC	-1.26 (inactive)	0.0768	25.6 (active)	7.39 (inactive)	0.709 (inactive)	1.07 (inactive)	-0.524	-1.59 (inactive)	-0.491 (inactive)	-1.14	-0.0645	-0.33	-0.68	-0.0035	0.0168	-0.176	-0.0732 (inactive)	0.756	0.14	-0.892 (inactive)
CC1CC/C=C\[C@H]2OC34C=CCN(C(C)(C)C)C(=O)[C@H]3N(CCCCCCO)C(=O)[C@@H]4C2C(=O)O1 (stereo not given in full)	0.0837 (inactive)	-0.0501	0.375 (inactive)	0.794 (inactive)	0.39 (inactive)	0.771 (inactive)	-0.0989	0.959 (inactive)	-0.0389 (inactive)	1.77	0.406	0.305	1.08	0.742	0.298	0.436	1.11 (inactive)	0.563	-0.166	-0.43 (inactive)
CC(=O)n1cc(C(O)C2C=CC3C(=O)N(C)C(=O)C3N2Nc2ccccc2)c2ccccc21 (stereo not given)	-1.39 (inactive)	0.384	1.11 (inactive)	0.475 (inactive)	-0.372 (inactive)	0.876 (inactive)	-0.994	-1.57 (inactive)	-3.46 (inactive)	-2.78	-0.617	-0.652	-0.804	0.305	-1.25	-1.58	-0.454 (inactive)	-0.0553	0.118	-0.162 (inactive)
C=CCOC(=O)[C@@H]1[C@H]2C(=O)O[C@H](c3ccccc3)[C@H](c3ccccc3)N2[C@H](c2ccc(OCCOC(=O)[C@@H]3C[C@@H]4C(=O)N5CCC[C@H]5C(=O)N4[C@@H]3c3ccc(O)cc3)cc2)[C@@]12C(=O)Nc1ccc(I)cc12	2.52 (inactive)	0.365	2.19 (inactive)	0.727 (inactive)	2.43 (inactive)	-1.31 (inactive)	3.17	1.32 (inactive)	0.808 (inactive)	1.69	1.87	1.24	0.502	-0.573	0.278	-1.6	0.231 (inactive)	-0.752	-1.25	-0.248 (inactive)
CC(C)C[C@H]1NC(=O)[C@@]23C(=O)N[C@@H](Cc4ccccc4)C2[C@H](C)[C@@]2(C)O[C@H]2C3/C=C/C/C=C\CNC(=O)[C@H](Cc2ccccc2)NC1=O (stereo not given in full)	-0.0044 (inactive)	0.0999	2.14 (inactive)	-0.0365 (inactive)	1.58 (inactive)	0.207 (inactive)	-0.175	0.845 (inactive)	-0.847 (inactive)	0.971	-0.278	0.733	-1.03	-0.207	-0.567	0.804	-0.172 (inactive)	-1.09	0.687	0.217 (inactive)
O=C(C1N=C(c2ccc(OCCCO)cc2)N(c2ccccc2)O1)N1CCOCC1 (stereo not given)	1.72 (inactive)	0.0721	24.4 (active)	4.44 (inactive)	-0.593 (inactive)	-0.121 (inactive)	1.75	-3.16 (inactive)	-0.258 (inactive)	-0.432	0.895	0.349	0.0818	0.932	1.22	0.0222	0.645 (inactive)	-1.06	-1.05	0.298 (inactive)
C[C@@H]1ON(c2cccc(C(=O)OC(C)(C)C)c2)[C@H](c2ccc(Br)cc2)[C@H]1C(=O)N1C(=O)OC[C@H]1Cc1ccccc1	-0.46 (inactive)	0.2	-0.351 (inactive)	0.488 (inactive)	-0.611 (inactive)	0.011 (inactive)	0.217	-1.01 (inactive)	-0.079 (inactive)	-0.0305	0.407	-0.941	-0.0479	-0.357	-0.205	-0.344	0.375 (inactive)	0.0362	1.88	0.319 (inactive)
O=C1C2C=CC(C(O)c3c(F)cccc3Cl)N(Nc3ccccc3)C2C(=O)N1c1ccccc1 (stereo not given)	-0.0623 (inactive)	0.547	18.7 (active)	3.73 (inactive)	0.419 (inactive)	1.93 (inactive)	-0.458	-1.69 (inactive)	-3.01 (inactive)	-2.42	1.14	-1.4	0.309	-0.474	0.474	-1.41	0.455 (inactive)	-0.235	-0.488	-0.0768 (inactive)
